# Rows were chosen to be rich in hits. Some 18% of all compounds tested hit in one or more screens of this group.
# Gal4-VP16 FLuc: inhibits Gal4-VP16 luciferase reporter, ROR gamma counter-screen; 3.5% of 310,000 active; Drosophila S2 Gal4-VP16 UAS-luciferase, luminescence, 20 h; Potency, µM (top dose mostly 53.6 µM), inactives show at the highest dose activity, negative = inhibition, actives largely listed as inhibitors;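 also: Gal4-VP16 expression switched on by copper sulfate through the metallothionein promoter; potency is read from the fitted curve at half-maximal effect; nearly all actives have a fitted effect of over 50% in size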
# RORgamma inh: ROR gamma (mouse) transcription inhibition. Potency, µM (series often up to 53.6 µM), for the others: at the highest dose activity change, negative = inhibition, hits mostly inhibitors. Drosophila S2 Gal4-RORgamma UAS-luciferase reporter, 20 h. 5.4% of 310,000 active. P51450; also: potency is read from the fitted curve at half-maximal effect; nearly all actives have a fitted effect of over 60% in size
# Target sequence (P51450 whole entry, looked up, the tested form may be a part): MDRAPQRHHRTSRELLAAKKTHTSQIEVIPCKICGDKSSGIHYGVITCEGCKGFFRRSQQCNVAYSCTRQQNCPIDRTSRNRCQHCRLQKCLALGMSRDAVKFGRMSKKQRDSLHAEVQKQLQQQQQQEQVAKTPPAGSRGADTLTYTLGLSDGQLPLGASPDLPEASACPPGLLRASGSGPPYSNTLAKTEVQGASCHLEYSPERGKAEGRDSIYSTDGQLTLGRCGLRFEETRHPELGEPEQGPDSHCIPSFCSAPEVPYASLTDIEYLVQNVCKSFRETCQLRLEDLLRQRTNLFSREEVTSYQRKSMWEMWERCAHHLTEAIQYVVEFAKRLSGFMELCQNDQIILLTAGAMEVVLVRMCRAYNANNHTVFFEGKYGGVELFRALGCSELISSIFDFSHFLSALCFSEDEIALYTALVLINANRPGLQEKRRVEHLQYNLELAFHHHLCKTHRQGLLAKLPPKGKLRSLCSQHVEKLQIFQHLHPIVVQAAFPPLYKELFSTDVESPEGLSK
#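 Luciferase reporter read in Schneider cells carrying Gal4-RORγ (mouse) and UAS-Photinus luciferase; cells given compound 1 h before 700 uM copper sulfate induction, then incubated 20 h at ambient temperature.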
# TDP1 cell CPT: growth inhibition of DT40 Tdp1-/-;hTDP1 cells with camptothecin (screen for TDP1 inhibitors); chicken DT40 Tdp1-/-;hTDP1 cells + 20 nM CPT, ATP luminescence, 48 h; Potency, µM (top dose mostly 46.2 µM), without a hit: at the top dose activity change, negative = growth inhibition, usual class: inhibitors; 12% of 420,000 active; also: potency is read from the fitted curve at half-maximal effect; nearly all actives have a fitted effect of over 55% in size
#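 Chicken DT40 Tdp1-/- cells complemented with human TDP1, 400 cells/well, exposed to compounds plus 20 nM camptothecin for at least 48 h at 37 C; viability read as ATP content by CellTiter-Glo luminescence.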
# IL-1B inflam inh: blocks inflammasome-driven IL-1 beta release; THP-1 LPS/ATP IL-1B secretion, AlphaLISA, 16 h; active compounds read low; activity change, % at 57.5 µM; 4.7% of 360,000 active; AID 743279; in the data active = activity change below about -50%; inconclusive = mostly about -30% to -49%
#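 Secreted IL-1B measured by AlphaLISA bead assay after 16 h compound exposure of THP-1 cells; compounds (final up to 57.5 uM) added 1 h before LPS (250 ng/mL) and ATP (1.25 mM) stimulation; lower signal means less secretion.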
# LDHA block: blocks human lactate dehydrogenase A; P00338; purified LDHA, NADH/diaphorase-resazurin fluorescence; active compounds read low; activity change, % (values are at about 110 or 230 µM); 0.15% of 480,000 active; in the data active = activity change below about -30%; inconclusive = mostly about -25% to -30%;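 also: plate controls were DMSO wells for no effect and wells without enzyme for full effect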
#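 Remaining NADH was detected by diaphorase (0.133 mg/mL) converting 37 µM resazurin to fluorescent resorufin, read at 0 and 20 minutes. The preceding 5-minute room-temperature reaction used 2 nM LDHA, 0.2 mM sodium pyruvate and 0.06 mM NADH at pH 7.4.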
# DT40 TDP1 no CPT: qHTS for Inhibitors of human tyrosyl-DNA phosphodiesterase 1 (TDP1): qHTS in cells in absence of CPT; DT40 Tdp1-/- hTDP1 cells, no CPT, ATP luminescence, 48 h; Potency, µM (doses to about 46.2 µM), for inactives: at the highest dose activity change, negative = growth inhibition, actives largely listed as inhibitors; 15% of 420,000 active; AID 686978, 2013; also: potency is read from the fitted curve at half-maximal effect; nearly all actives have a fitted effect of over 55% in size
#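 Growth kinetics read by CellTiter-Glo luminescence after ≥48 hr at 37 °C. Cells: DT40 Tdp1-/- stably carrying human TDP1, 400 per well, compound exposure in the absence of CPT (DMSO vehicle).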
# Starred values were filed as active, the others as inactive; ? = inconclusive; · = not tested or not shown; [ ] = another dose, or the depositor's remark. Unless noted, calls follow the shape of the dose curve; as a rule, active = well fitted curve in the direction sought with a large enough effect; inconclusive = small, poorly fitted or top-dose-only effect, or another doubt; inactive = no such curve, though single readings can be large; an effect the other way counts as inactive or inconclusive. Unless noted, % is scaled to controls: 0 for no effect and ±100 for the full control effect.
SMILES,Gal4-VP16 FLuc,RORgamma inh,TDP1 cell CPT,IL-1B inflam inh,LDHA block,DT40 TDP1 no CPT
Cc1ccc2nc(-c3ccc(-c4ccccn4)s3)cn2c1,0.89µM*,0.18µM*,-27%,-19,0,?
COc1ccccc1C(=O)N[C@@H]1c2ccccc2C2(CCN(Cc3c(O)cccc3OC)CC2)[C@H]1O,·,·,-8%[9.04 µM],·,·,18µM*
C=C(C)C1CCC(C)=C1CC(C)(C)/C=N\n1cnnc1 (stereo unspecified),-4%,7%,10µM*,13,-1,21µM*
COc1ccc(NC(=O)CC2C(=O)N(c3ccc(Cl)cc3)C(=S)N2CCc2ccncc2)cc1 (stereo unspecified),-1%,-12%,?,-2,-3,?
Cc1ccc(S(=O)(=O)Nc2ccc3c(c2)n(C)c(=O)n3C)c(C)c1,?,-28%,?,38,-4,21µM*
COc1cc(/C=N/NC(=S)NC2CC3C=CC2C3)cc(OC)c1OC (stereo unspecified),4.5µM*,1.8µM*,?,·,2,?
Cc1ccc(-n2cccc2C(=O)NS(=O)(=O)c2ccc(C)cc2)cc1,4%,18%,-2%,12,0,29%
CCOc1ccc(N(CC)C(=O)Cn2cnc3sc(C)c(S(=O)(=O)N4CCN(c5ncccn5)CC4)c3c2=O)cc1,·,·,13µM*,·,-14,9.2µM*
Cc1cc(C)c2nc(-c3ccccn3)cc(C(=O)O)c2c1,·,·,·,·,-1,·
N#CCSc1ccccc1C(=O)Nc1ccc2c(c1)OCCO2,·,·,·,·,11,·
CC(=O)N1CCc2cc(S(=O)(=O)N3c4ccccc4CC3C)ccc21 (stereo unspecified),-14%,1%,12µM*,0,-12,13µM*
CCN(C(=O)CC(C)C)c1nnc(Cn2nnc3ccccc32)s1,?,18%,?,0,-11,21µM*
O=C(Cc1cccc2ccccc12)Nc1ccccc1,·,·,23µM*,-7,-3,?
Cc1[nH][nH]c(=O)c1C(c1c(C)[nH][nH]c1=O)c1cn(Cc2ccccc2Cl)c2ccccc12,-11%,?,5.8µM*,0,28,5.2µM*
CCOc1ccc(S(=O)(=O)N2CCN(C(=O)c3ccco3)CC2)cc1,0%,41%,-1%,14,-8,-19%
CCCCCC(=O)NC(NC(=S)Nc1ccc(S(N)(=O)=O)cc1)C(Cl)(Cl)Cl (stereo unspecified),0%,4%,3%,-2,-4,-5%
O=C(c1ccccc1)c1ccc(Cn2cc(CCCO)nn2)cc1,13µM*,?,8.2µM*,39,-1,5.8µM*
Cc1cc(/C=C2\SC(=S)NC2=O)c(C)n1-c1ccc(O)cc1,-21%,21%,-28%,0,0,6%
COc1ccc(C(=O)c2sc(Nc3cccc(C)c3C)nc2N)cc1OC,·,·,·,·,2,·
COc1ccc(CN2CCOc3ccc(CN4CCC(Oc5cccnc5)CC4)cc3C2)cc1C,·,·,-10%[9.04 µM],·,·,?
O=C(O)c1cc(-c2cccc(Cl)c2)nc2ccccc12,·,·,·,·,-7,·
O=C(Nc1cc(S(=O)(=O)N2CCOCC2)ccc1Cl)c1ccc(=O)[nH]c1,·,·,15%,15,-5,-19%
COc1ccc(N=Nc2ccc(O)c3ncccc23)cc1,?,0.13µM*,2.1µM*,93,4,1.5µM*
CCOC(=O)N1CCN(C(=O)c2ccc3c(=O)n(CCC4=CCCCC4)c(=O)[nH]c3c2)CC1,0%,22%,16µM*,?,-3,18µM*
CCCCC[C@H]1CN(Cc2ccccc2)C(=O)[C@@H]1CC(=O)NCc1ccc(OC)cc1,0%,?,21µM*,-20,1,16µM*
SMILES,Gal4-VP16 FLuc,RORgamma inh,TDP1 cell CPT,IL-1B inflam inh,LDHA block,DT40 TDP1 no CPT
CN1C[C@@H]2C(c3ccc(C(F)(F)F)cc3)C3(c4ccc(C#N)cc4)CC2(C3)[C@H]1c1ccccc1 (stereo partly specified),-1%,31%,10µM*,3,-1,23µM*
COc1ccc(-c2nc3ccc(C4=NNC(=O)CC4C)cc3[nH]2)cc1 (stereo unspecified),·,·,?,·,·,13µM*
CC(c1ccco1)N(C(=O)Cc1c[nH]c2ccccc12)C1CC1 (stereo unspecified),·,·,·,·,-5,·
C(=NNC1=NCCN1)c1ccnc2ccccc12,·,·,-4%,-103*,-6,?
Cc1csc2nc(COC(=O)c3ccc(NC(=O)c4ccccc4Br)cc3)cc(=O)n12,·,·,21µM*,·,-2,18µM*
CC(=O)OC1CCC2(C)C(CCC3C4CC=C(C(C)=O)C4(C)OC(=O)CC32)C1 (stereo unspecified),·,·,2.3µM*,-107*,-1,2.1µM*
COC(=O)C1=C(C(=O)OC)SC2(S1)C(C(=O)OC)=C(C(=O)OC)SC1=C2c2cc(C)ccc2NC1(C)C,?,4.5µM*,21µM*,-21,3,15µM*
Clc1ccc(OCCN2CCOCC2)cc1Cl,4%,14%,-9%,-7,-17,-12%
COCCCNC(=O)c1c[nH]c2ccc(S(=O)(=O)N3CCc4ccccc43)cc2c1=O,?,41%,-29%,-2,2,?
CCCN1CNC(=S)N(c2ccc(C)cc2C)C1,?,4µM*,-2%,·,-8,-19%
CCOC(=O)C1CCN(C(=O)c2ccc(OCC(=O)Nc3cccc(C(F)(F)F)c3)c(OC)c2)CC1,·,·,13µM*,?,-13,9.2µM*
CCn1c(COc2ccccc2)nc2ccccc21,?,?,-9%,-19,-4,-25%
Cc1nn(-c2ccccn2)c2c1C(=O)CC(C)(C)C2N=[N+]=[N-] (stereo unspecified),·,·,?,-29,-6,?
Cc1ccccc1NC(=O)CN1CCC(C(=O)c2ccc3c(c2)OCCO3)CC1,-6%,15%,?,14,-3,18µM*
COc1cc(OC)cc(C(=O)N[C@H](C(=O)Nc2nc(-c3ccc(F)c(F)c3)cs2)C(C)C)c1,5%,-1%,?,22,-4,?
COc1ccccc1/C=C1/C(=O)ON=C1C,0%,10%,?,-21,-10,?
N#CC1=C(SCC(=O)c2ccc(Br)cc2)NC(=O)C(C#N)C12CCCCC2 (stereo unspecified),·,·,·,·,1,·
Cc1ccc(C(=O)NC(=S)N2CCCCCC2)cc1,·,·,-18%,-23,-7,-2%
COC(=O)CCN(C)CC1CCCO1 (stereo unspecified),·,·,·,·,3,·
Cc1ncsc1CCSc1nc2ccccc2c(=O)n1C,-16%,26%,?,-11,-2,23µM*
Cn1c(=O)c2c(nc(CN3CCN(c4ccc(F)cc4)CC3)n2Cc2ccc(F)cc2)n(C)c1=O,·,·,·,·,2,·

# Screening results (PubChem)
